# Reference: PubChem BioAssay (Tox21)
# Results filed as inconclusive are left out. The source made the active and inactive calls. Calls come from the whole dose curve.
# Biological target: Acetylcholinesterase (Homo sapiens) (UniProt P22303)
# Experiment: Acetylcholinesterase (AChE) small molecule antagonists: colormetric cell-based qHTS assay (AID 1347395); note: nearly all actives have a fitted effect of over 30% in size; note: potency is the fitted concentration of half-maximal effect
# Settings: SH-SY5Y cells AChE activity, colorimetric (Ellman); series mostly up to 115 µM; activity, negative = inhibition: at the top concentration
# How it was run: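 Neuroblastoma line SH-SY5Y supplied the enzyme; cells were preincubated with compound for 30 min at 37 C and 5% CO2. Acetylthiocholine with DTNB was then added for 90 min at 37 C, and thiocholine was measured by colour.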
# % is set by controls: 0 for no effect and ±100 for the full control effect.
# Acetylcholinesterase (Homo sapiens), sequence (P22303 whole entry, looked up): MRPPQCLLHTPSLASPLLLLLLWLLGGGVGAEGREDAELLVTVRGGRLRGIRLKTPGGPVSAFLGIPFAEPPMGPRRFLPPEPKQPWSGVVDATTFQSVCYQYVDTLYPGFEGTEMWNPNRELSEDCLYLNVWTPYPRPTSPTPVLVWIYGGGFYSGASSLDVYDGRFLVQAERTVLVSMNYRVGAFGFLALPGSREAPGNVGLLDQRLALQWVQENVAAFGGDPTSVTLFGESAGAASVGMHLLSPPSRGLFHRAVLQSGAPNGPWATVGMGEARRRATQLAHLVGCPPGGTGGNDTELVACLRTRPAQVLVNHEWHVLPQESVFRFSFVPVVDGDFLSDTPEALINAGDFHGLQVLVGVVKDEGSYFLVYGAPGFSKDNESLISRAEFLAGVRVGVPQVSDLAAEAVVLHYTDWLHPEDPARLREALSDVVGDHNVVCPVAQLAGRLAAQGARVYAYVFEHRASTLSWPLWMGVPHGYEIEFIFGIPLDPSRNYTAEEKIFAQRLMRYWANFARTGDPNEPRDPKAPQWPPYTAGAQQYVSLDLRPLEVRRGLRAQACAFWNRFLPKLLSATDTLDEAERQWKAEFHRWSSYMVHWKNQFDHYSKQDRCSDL
SMILES,"activity, negative = inhibition",Potency
CCOC(=O)CC(CC(=O)OCC)(OC(C)=O)C(=O)OCC,2.03% (inactive),–
CC1CCc2cc(F)cc3c(=O)c(C(=O)O)cn1c23 (stereo not given),0.925% [at 52.9 µM] (inactive),–
O=C(O)CN(CC(=O)O)CC(=O)O,–,inactive
CCC(C)c1cc(C(C)(C)C)c(O)c(C(C)(C)C)c1 (stereo not given),-2.24% (inactive),–
CC1=NN(c2cc(Cl)c(S(=O)(=O)O)cc2Cl)C(=O)C1N=Nc1ccc(S(=O)(=O)O)cc1 (stereo not given),9.29% (inactive),–
CC(=O)O[C@H](CC(=O)[O-])C[N+](C)(C)C,-0.479% (inactive),–
Cc1cccc(Nc2cc(Cl)nc(SCC(=O)O)n2)c1C,–,inactive
CC(=O)[O][Al][O]C(C)=O,4.58% (inactive),–
COc1ccc(NC(C)=O)cc1,0.103% (inactive),–
CC(=O)N1CCN(c2ccc(OC[C@H]3CO[C@](Cn4ccnc4)(c4ccc(Cl)cc4Cl)O3)cc2)CC1,–,35.6 µM (active)
O=C1c2ccccc2C(=O)c2cc(S(=O)(=O)O)ccc21,1.87% (inactive),–
O=c1[nH]c2ccccc2n1CCCN1CCN(C(c2ccccc2)c2ccccc2)CC1,3.79% [at 52.9 µM] (inactive),–
C=Cc1ccccc1,-0.904% (inactive),–
O=CN(CCO)CCO,0.389% (inactive),–
O=C1c2c(O)cccc2Cc2cccc(O)c21,–,inactive
C=CC(=O)OCC(CO)(COCC(COC(=O)C=C)(COC(=O)C=C)COC(=O)C=C)COC(=O)C=C,-2.15% (inactive),–
S=c1nccc[nH]1,-0.0969% (inactive),–
CC(C)(C)C(O)/C=C/c1ccc2c(c1)OCO2 (stereo not given),3.18% [at 52.9 µM] (inactive),–
CC1(C)C2=CCCC(C)(C)[C@]23CC[C@H]1C3,-0.316% (inactive),–
O=c1c(-c2ccc(O)cc2)coc2cc(O)ccc12,–,inactive

SMILES,"activity, negative = inhibition",Potency
CCCCC1(COC(=O)CCC(=O)O)C(=O)N(c2ccccc2)N(c2ccccc2)C1=O,–,inactive
CN(C)c1ccc(/C=C/c2ccc([N+](=O)[O-])cc2)cc1,3.64% [at 10.5 µM] (inactive),–
Nc1ccc(O)c(C(=O)O)c1,–,inactive
CC1(C)O[C@@H]2C[C@H]3[C@@H]4CCC5=CC(=O)C=C[C@]5(C)[C@@]4(F)[C@@H](O)C[C@]3(C)[C@]2(C(=O)CO)O1,–,inactive
CC1(C)CC(N)CC(C)(CN)C1 (stereo not given),–,inactive
Oc1ccccc1C=NCc1ccccc1,-0.969% [at 52.9 µM] (inactive),–
CC(C)CCCCCCCOC(=O)c1ccc(C(=O)OCCCCCCCC(C)C)c(C(=O)OCCCCCCCC(C)C)c1,0% (inactive),–
N[C@@H](C(=O)N[C@@H]1C(=O)N2C(C(=O)O)=C(Cl)CS[C@H]12)c1ccccc1,-0.844% [at 10.5 µM] (inactive),–
CC[C@@]1(O)C(=O)OCc2c1cc1n(c2=O)Cc2cc3c(CN(C)C)c(O)ccc3nc2-1,0.793% [at 52.9 µM] (inactive),–
CCC(CO)CO,0.876% (inactive),–
CC(C)(C#N)c1cc(Cn2cncn2)cc(C(C)(C)C#N)c1,–,inactive
CCOc1ccc2c(c1)C(C)=CC(C)(C)N2,–,inactive
CC(C)C(C)(C)C(C)(C)C(C)(C)S,-17.5% (inactive),–
C[C@H](CCC(=O)O)[C@H]1CC[C@H]2[C@@H]3[C@H](O)C[C@@H]4C[C@H](O)CC[C@]4(C)[C@H]3CC[C@]12C,-1.36% (inactive),–
COc1cc(C(=S)N2CCOCC2)cc(OC)c1OC,3.24% [at 52.9 µM] (inactive),–
Fc1ccccc1,6.36% (inactive),–
O=C(Cl)c1ccc(C(=O)Cl)cc1,–,inactive
CC(c1cc2ccccc2s1)N(O)C(N)=O (stereo not given),–,inactive
C[C@@H]1CC(=O)NN=C1c1ccc(NN=C(C#N)C#N)cc1,–,inactive
C/C=C/C=C/CCCCCCCO,-2.65% (inactive),–

# Biological target: Acetylcholinesterase (Homo sapiens) (UniProt P22303)
# Experiment: Acetylcholinesterase (AChE) small molecule antagonists: enzyme-based qHTS assay (AID 1347397); note: nearly all actives have a fitted effect of over 55% in size
# Settings: Potency: AChE enzyme activity inhibition; outcome: AChE enzyme activity inhibition; series mostly up to 115 µM; activity change, negative = inhibition: at the top concentration
# How it was run: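 Colorimetric DTNB read-out of thiocholine released from acetylthiocholine by recombinant human AChE (50 mU/mL as dispensed). Compounds were preincubated 30 min at RT before substrate/DTNB addition, with a 10 min RT reaction.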
SMILES,"activity change, negative = inhibition",Potency
CCOC(=O)CC(CC(=O)OCC)(OC(C)=O)C(=O)OCC,1.56% (inactive),–
CC1CCc2cc(F)cc3c(=O)c(C(=O)O)cn1c23 (stereo not given),-0.0669% [at 53 µM] (inactive),–
O=C(O)CN(CC(=O)O)CC(=O)O,–,inactive
CCC(C)c1cc(C(C)(C)C)c(O)c(C(C)(C)C)c1 (stereo not given),-2.32% (inactive),–
CC1=NN(c2cc(Cl)c(S(=O)(=O)O)cc2Cl)C(=O)C1N=Nc1ccc(S(=O)(=O)O)cc1 (stereo not given),17.5% (inactive),–
CC(=O)O[C@H](CC(=O)[O-])C[N+](C)(C)C,-0.903% (inactive),–
Cc1cccc(Nc2cc(Cl)nc(SCC(=O)O)n2)c1C,–,inactive
CC(=O)[O][Al][O]C(C)=O,-1.16% (inactive),–
COc1ccc(NC(C)=O)cc1,-0.409% (inactive),–
CC(=O)N1CCN(c2ccc(OC[C@H]3CO[C@](Cn4ccnc4)(c4ccc(Cl)cc4Cl)O3)cc2)CC1,-5.17% (inactive),–
O=C1c2ccccc2C(=O)c2cc(S(=O)(=O)O)ccc21,3.57% (inactive),–
O=c1[nH]c2ccccc2n1CCCN1CCN(C(c2ccccc2)c2ccccc2)CC1,1.08% [at 53 µM] (inactive),–
C=Cc1ccccc1,-2.04% (inactive),–
O=CN(CCO)CCO,0.275% (inactive),–
O=C1c2c(O)cccc2Cc2cccc(O)c21,–,inactive
C=CC(=O)OCC(CO)(COCC(COC(=O)C=C)(COC(=O)C=C)COC(=O)C=C)COC(=O)C=C,-0.774% (inactive),–
S=c1nccc[nH]1,0.769% (inactive),–
CC(C)(C)C(O)/C=C/c1ccc2c(c1)OCO2 (stereo not given),0% [at 53 µM] (inactive),–
CC1(C)C2=CCCC(C)(C)[C@]23CC[C@H]1C3,-3.14% (inactive),–
O=c1c(-c2ccc(O)cc2)coc2cc(O)ccc12,–,inactive

SMILES,"activity change, negative = inhibition",Potency
CCCCC1(COC(=O)CCC(=O)O)C(=O)N(c2ccccc2)N(c2ccccc2)C1=O,–,inactive
CN(C)c1ccc(/C=C/c2ccc([N+](=O)[O-])cc2)cc1,1.35% [at 10.5 µM] (inactive),–
Nc1ccc(O)c(C(=O)O)c1,–,inactive
CC1(C)O[C@@H]2C[C@H]3[C@@H]4CCC5=CC(=O)C=C[C@]5(C)[C@@]4(F)[C@@H](O)C[C@]3(C)[C@]2(C(=O)CO)O1,–,inactive
CC1(C)CC(N)CC(C)(CN)C1 (stereo not given),–,inactive
Oc1ccccc1C=NCc1ccccc1,1.51% [at 53 µM] (inactive),–
CC(C)CCCCCCCOC(=O)c1ccc(C(=O)OCCCCCCCC(C)C)c(C(=O)OCCCCCCCC(C)C)c1,-6.21% (inactive),–
N[C@@H](C(=O)N[C@@H]1C(=O)N2C(C(=O)O)=C(Cl)CS[C@H]12)c1ccccc1,-0.554% [at 10.5 µM] (inactive),–
CC[C@@]1(O)C(=O)OCc2c1cc1n(c2=O)Cc2cc3c(CN(C)C)c(O)ccc3nc2-1,8.82% [at 53 µM] (inactive),–
CCC(CO)CO,0.459% (inactive),–
CC(C)(C#N)c1cc(Cn2cncn2)cc(C(C)(C)C#N)c1,–,inactive
CCOc1ccc2c(c1)C(C)=CC(C)(C)N2,–,inactive
CC(C)C(C)(C)C(C)(C)C(C)(C)S,2.32% (inactive),–
C[C@H](CCC(=O)O)[C@H]1CC[C@H]2[C@@H]3[C@H](O)C[C@@H]4C[C@H](O)CC[C@]4(C)[C@H]3CC[C@]12C,-1.23% (inactive),–
COc1cc(C(=S)N2CCOCC2)cc(OC)c1OC,-1.21% [at 53 µM] (inactive),–
Fc1ccccc1,1.48% (inactive),–
O=C(Cl)c1ccc(C(=O)Cl)cc1,–,inactive
CC(c1cc2ccccc2s1)N(O)C(N)=O (stereo not given),–,inactive
C[C@@H]1CC(=O)NN=C1c1ccc(NN=C(C#N)C#N)cc1,–,inactive
C/C=C/C=C/CCCCCCCO,-1.42% (inactive),–
